Source: PubChem BioAssay (NCI)
This is part of a sample that, as a whole, favours compounds with a hit. Of some 83,000 tested, about 20% had one in any assay.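 In brief: 96-well plates, 48 h treatment, single concentration, percent growth endpoint.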 A number with no mark means an inactive call. Activity calls are given as the source filed them. Rule for the calls: active = growth percent below 10; inactive = the rest.

What follows are molecules tested on LOX IMVI melanoma (assay: NCI-60 one-dose screen, 48 h (100 = growth as untreated, 0 = no growth, -100 = all killed)). Conditions: 10 µM unless noted.

`CC[C@H](CO)Nc1ccc2ncc(C#Cc3cncc(C(=O)Nc4ccc(CN5CCN(C)CC5)c(C(F)(F)F)c4)c3)n2n1` was tested. Which growth did it give?
Its growth is -98.8% (active).

For `COc1cc(-c2nc(SCCC(C)C)nc(NNC(=O)c3ccncc3)c2C#N)cc(OC)c1OC`, which growth is on record?
Its growth is 53.4%.

How did the growth turn out when `CCCCCc1ccc(S(=O)(=O)Nc2cc(-c3csc(NC(=O)CN4CCN(CCO)CC4)n3)ccc2OC)cc1` was run?
The growth was -82.5% (active).

How did the growth turn out when `CCCn1cnc2c(c1=N)C(c1ccc(OC)cc1)c1sc3c(CC)cccc3c1O2` (stereo not drawn) was run?
Its growth is 27.4%.

Which growth does the source give for `C#Cc1ccc(C(=O)NCc2ccc(/C=C/C(=O)c3nccn3C)cc2)cc1` here?
Its growth is -74.8% (active).

The molecules below were run on SK-MEL-28 melanoma in the same assay as above. Conditions: 10 µM unless noted.

Which growth does the source give for `NS(=O)(=O)c1ccc(Nc2nc(N/N=C/c3c[nH]c4ccccc34)nc(Nc3ccccc3)n2)cc1` here?
Its growth is 45.9%.

How did the growth turn out when `CCc1cccc2c3c(sc12)C(c1ccc(OC)cc1)C(C#N)=C(/N=C/c1ccc(Cl)cc1)O3` (stereo not drawn) was run?
Its growth is 59.8%.

For `Cn1ccnc1C(=O)/C=C/c1ccc(CNC(=O)c2ccc(F)cc2)cc1`, which growth is on record?
The growth was 80.5%.

With `N#Cc1cccc(NC(=O)c2cc(-c3ccc(F)cc3F)ccc2O)c1` as the molecule, how does the growth read?
Its growth is 25%.

Which growth does the source give for `O=S(=O)(NCCCNc1nccc(-c2[nH]c(-c3ccccc3)nc2-c2ccc(Cl)c(O)c2)n1)c1cccc2ccccc12` here?
The growth was 29.8%.

How did the growth turn out when `CC1(C)[C@@H](O)CC[C@]2(C)[C@H]3CC[C@@H]4[C@H]5[C@H](C(=O)/C=C\c6ccncc6)CC[C@]5(O)CC[C@@]4(C)[C@]3(C)CC[C@@H]12` was run?
Its growth is 74.8%.

Which growth does the source give for `CS(=O)(=O)Nc1cc(-c2ccc3ncc(C#N)c(N[C@H](CO)c4ccccc4)c3c2)cnc1Cl` here?
The growth was 35.2%.

For `O=C(CSc1nc2ccccc2c(=O)n1-c1ccccc1)Nc1ccc(-c2nc3ccc([N+](=O)[O-])cc3[nH]2)cc1`, which growth is on record?
Its growth is 82.6%.

For `Oc1cccc2ccc(-c3nnc(SCc4ccc(O)c5ncccc45)n3-c3ccccc3)nc12`, which growth is on record?
The growth was 22%.

Which growth does the source give for `C=CCn1c(SCC(=O)Nc2ccc(C(=O)/C=C/c3ccc(C)cc3)cc2)nnc1-c1c[nH]c2ccccc12` here?
The growth was 96%.

Which growth does the source give for `C[C@@H](Nc1c(C#N)cnc2ccc(-c3cnc(Cl)c(NS(C)(=O)=O)c3)cc12)c1ccccc1` here?
The growth was 5.72% (active).

Which growth does the source give for `CCN(CC)c1ccc(NC2=C(Cl)C(=O)c3nc(C)ccc3C2=O)cc1` here?
The growth was 37.5%.

How did the growth turn out when `C#Cc1nc(C(=O)NCCC(=O)Nc2ccc(NC(=O)c3ccc(/C=C/C(=O)c4nccn4C)cc3)cc2)cs1` was run?
Its growth is 84.8%.

With `CCN(CC)CCn1c2ccc(O)cc2c2sc3cc(OC)ccc3c(=O)c21` as the molecule, how does the growth read?
The growth was 2.25% (active).

Which growth does the source give for `CC1(C)CC[C@]2(C(=O)N3CCOCC3)CC[C@]3(C)C(=CC[C@@H]4[C@@]5(C)C/C(=C/c6ccccn6)C(=O)C(C)(C)[C@@H]5CC[C@]43C)[C@@H]2C1` here?
The growth was 86.1%.

How did the growth turn out when `Cc1nc(-c2ccccc2O)ccc1C(=O)N=Nc1c(O)[nH]c2ccc(Br)cc12` was run?
Its growth is 101%.

`O=C(CCn1c[n+](CC(=O)c2ccc(-c3ccccc3)cc2)c2ccccc21)Nc1cccc2cccnc12` was tested. Which growth did it give?
The growth was 38.9%.

Which growth does the source give for `COC(=O)c1[nH]nc2c1C1(C(=O)c3cccc4cccc1c34)C(C#N)=C(N)O2` (stereo not drawn) here?
The growth was 112%.

For `N=c1c2cc(-c3ccccc3)oc2ncn1/N=C/c1ccc(Cl)cc1`, which growth is on record?
Its growth is 82.9%.

With `Cc1ccc(-n2c(/C=C3\C(=O)Nc4ccccc43)ccc2CO)cc1` as the molecule, how does the growth read?
The growth was 70.9%.

How did the growth turn out when `CC(=O)N(C)C1CCc2c(sc(NC(=O)c3ccc(C(C)(C)C)cc3)c2C(N)=O)C1` (stereo not drawn) was run?
The growth was 80%.

For `CC1(C)[C@@H](O)CC[C@]2(C)[C@H]3CC[C@@H]4[C@H]5[C@H](C(=O)/C=C\c6ccc([N+](=O)[O-])cc6)CC[C@]5(O)CC[C@@]4(C)[C@]3(C)CC[C@@H]12`, which growth is on record?
Its growth is 46%.

Which growth does the source give for `Cc1ccc(NC(=O)CNc2cc(C(N)=O)cc(F)c2C)c(Cl)c1` here?
The growth was 99.5%.

For `COc1ccc(N2CCN(C3=C(Cl)C(=O)C(C)=C(C)C3=O)CC2)cc1`, which growth is on record?
The growth was 118%.

`CN1CCN(c2ccc(/C=N/Nc3nc4ccccc4c(=O)n3-c3ccccc3)cc2)CC1` was tested. Which growth did it give?
The growth was 103%.

`COc1cc(-c2nc3sccn3c2-c2ccnc(S(C)(=O)=O)n2)ccc1F` was tested. Which growth did it give?
Its growth is 97.7%.

With `Cc1ccc2c(c1)Oc1nc(N)c(C#N)c(N)c1C2Sc1ccc(F)cc1` (stereo not drawn) as the molecule, how does the growth read?
The growth was -98.9% (active).

`CCCn1cnc2c(c1=N)C(c1ccc(F)cc1)c1sc3c(C)cccc3c1O2` (stereo not drawn) was tested. Which growth did it give?
The growth was 45.1%.

`COc1ccc(Cn2cc3c(c2-c2cc(OC)c(OC)c(OC)c2)CCc2c(CN4CCCC4)noc2-3)cc1` was tested. Which growth did it give?
Its growth is 60.9%.

With `CC1=N[C@@H]2CN(C(=O)OC(C)(C)C)C[C@@H]2n2c1cc1ccccc1c2=O` as the molecule, how does the growth read?
The growth was 115%.

For `COc1cc(OC)cc(C(=O)Nc2cccc(C#Cc3cccc4[nH]nc(N)c34)c2)c1`, which growth is on record?
The growth was 50.3%.

How did the growth turn out when `COc1ccccc1-n1cc(C#N)c(N)c1C(=O)c1ccc(Br)cc1` was run?
The growth was 69%.

Which growth does the source give for `CS(=O)(=O)Nc1cc(-c2ccc3ncc(C#N)c(NCc4cccc(F)c4)c3c2)cnc1Cl` here?
The growth was 4.56% (active).

With `CC[C@H](CO)Nc1ccc2ncc(C#Cc3cncc(C(=O)Nc4ccc(CN5CCN(C)CC5)c(C(F)(F)F)c4)c3)n2n1` as the molecule, how does the growth read?
Its growth is -79.9% (active).

How did the growth turn out when `COc1cc(-c2nc(SCCC(C)C)nc(NNC(=O)c3ccncc3)c2C#N)cc(OC)c1OC` was run?
The growth was 85.8%.

With `CCCCCc1ccc(S(=O)(=O)Nc2cc(-c3csc(NC(=O)CN4CCN(CCO)CC4)n3)ccc2OC)cc1` as the molecule, how does the growth read?
The growth was -60.5% (active).

How did the growth turn out when `CCCn1cnc2c(c1=N)C(c1ccc(OC)cc1)c1sc3c(CC)cccc3c1O2` (stereo not drawn) was run?
Its growth is 57.8%.

With `C#Cc1ccc(C(=O)NCc2ccc(/C=C/C(=O)c3nccn3C)cc2)cc1` as the molecule, how does the growth read?
The growth was 48.8%.
